Assay outcomes (PubChem BioAssay)
INS promoter inh – inhibitors of insulin promoter-driven GFP, primary screen, imaging, TRM-6 cells (human fetal islet line), eGFP reporter, cell count | reporter expression induced with tamoxifen | inhibition, % at 2 µM | 130,000 tested, 0.9% active;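 active = inhibition above the mean plus 3 SD, with well images judged a real hit on visual review, cut at about 60% in these data, passing the limit was not always enough; inconclusive = inhibition over the cutoff but images rejected on review; inactive = inhibition not above the cutoff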
Autophagy mod – autophagy modulators in MEF cells, primary screen, imaging, high-content, MEF GFP-LC3. AID 463193, 2010. 190,000 tested, 0.98% active. MEF GFP-LC3 puncta imaging; test concentration mostly 10 µM. calls only at 10 µM (by protocol);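 active = percentage of spot-positive cells more than 3 SD above its plate mean, without a fluorescence outlier flag or 80% toxicity; inconclusive = no clear call, values can overlap the other calls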;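 also: spot-positive cell cutoff set from DMSO-treated cells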
WT yeast gro inh – growth inhibition of WT strain, primary screen, mitochondrial fusion inhibitor project, WT and mutant strains, chemical genetic; mitochondrial fusion phenotypic screen; inhibition, % at 10 µM; 190,000 tested, 2.1% active; AID 1362, 2008; in the data active = inhibition above about 58%; tested in S. cerevisiae
Insulin prom up – insulin promoter activators in MIN6 cells, imaging, high-content screening, mouse beta cells; MIN6 insulin promoter-GFP reporter; hits give high values; z-score at 5 µM; 190,000 tested, 0.3% active;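 active = z-score above 3 at 5 µM with at least 500 cells counted in the well; inconclusive = wells under 500 cells, flagged as cytotoxic or low count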
L major viab – Leishmania major promastigote growth inhibition, primary screen | 200,000 tested, 9% active | inhibition, % at 10 µM | Leishmania major promastigotes, resazurin fluorescence viability | AID 1063, 2008; in the data active = inhibition above about 50%;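 also: promastigotes grown with compound for 44 hours at 28 °C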
Starred values were filed as active, the others as inactive; i = inactive; ? = inconclusive; . = not tested or not shown; + = active, no number. Sampled rows, rich in hits. Any-hit rate of the full collection: about 11%.

SMILES	INS promoter inh	Autophagy mod	WT yeast gro inh	Insulin prom up	L major viab
Cc1onc(-c2ccccc2Cl)c1C(=O)c1ccccc1	.	.	.	0.01	.
COc1ccc(NC(=O)Cn2c(=O)n(-c3ccccc3)c(=O)c3oc4ccccc4c32)c(OC)c1	-28	i	-1	0.57	61*
COc1ccc(C(CC(=O)c2ccc(C)cc2)C(C#N)C#N)cc1OC (centres undefined)	41	i	-38	-0.34	90*
CCc1cccc(CC)c1N(COC)C(=O)Cn1ccccc1=N	-86	+	2	0.97	-4
Cc1ccc(C2CC(c3cccc(Cl)c3)n3nc(N)nc3N2)cc1 (centres undefined)	50	i	0	-1	49
COCC(C)NC(=O)COc1ccc(Cl)cc1Cl (centres undefined)	-13	i	-6	.	-3
COc1cc2c(cc1OC)C(c1ccccc1)N(S(C)(=O)=O)CC2 (centres undefined)	.	i	-12	0.18	-4
CCC(C(=O)OCC(=O)Nc1ccc(SC(F)F)cc1)c1ccccc1 (centres undefined)	.	i	73*	-0.06	-1
CCCc1cc(=O)[nH]c(SCC(=O)NN(c2ccccc2)c2ccccc2)n1	.	i	6	-0.24	5
O=C(N/N=C\c1ccc(Cl)cc1Cl)c1sccc1-n1cccc1	4	i	14	.	100*
COc1cccc(NC(=S)N(Cc2ccc(Cl)cc2)Cc2ccc(C(=O)O)cc2)c1	.	i	3	0.02	0
CSCCC(NC(=O)c1ccc(Cl)cc1)C(=O)OCC(=O)Nc1cc(Cl)ccc1C#N (centres undefined)	14	i	-1	-2.5	54*
CSc1ccc(Cl)c(C(=O)NCCOc2ccccc2)c1	.	i	11	0.08	-5
O=C1/C(=N\S(=O)(=O)c2cccs2)C([n+]2ccccc2)=C([O-])c2ccccc21	.	.	.	0.01	.
CC(C)NCC(O)Cn1c2c(c3ccccc31)CCc1c-2cnn1-c1ccccc1 (centres undefined)	57	?	11	?	100*
CC(C)Nc1nc(NC(C)C)nc(N(C#N)CCOc2ccc(Cl)cc2Cl)n1	0	i	56	.	81*
CCN(CC)CCNc1ccc(CO)c2sc3ccccc3c(=O)c12	-32	i	19	.	100*
Cc1cccc(NC(=S)N(CCCN2CCCC2)Cc2cccn2Cc2ccc(Cl)cc2)c1	.	i	78*	-2.4	98*
Cc1cccc(C(=O)N2CCC(Cc3ccccc3)CC2)c1[N+](=O)[O-]	22	i	7	-0.38	53*
COc1ccc(NC(=O)c2cc(-c3ccccc3)oc2C)cc1	3	i	22	0.88	56*
CC(C)(C)NC(=O)C(c1ccccn1)N(C(=O)C1CSC(=O)C1)c1ccccc1F (centres undefined)	0	i	5	.	0
O=C(CN(Cc1ccc(Cl)c(Cl)c1)S(=O)(=O)c1ccccc1)N/N=C\c1ccc2c(c1)OCO2	27	i	53	-0.56	88*
COc1nc2c(C)cccc2cc1-c1noc(-c2ccncc2)n1	.	.	.	0.86	.
COc1cccc(CNC(=O)CCC2CCCN(Cc3cc4ccccc4o3)C2)c1 (centres undefined)	-104	i	0	.	80*
CCOC(=O)C1=C(C)NC(C)=C(C(=O)OCC)C1C(=O)OCC(=O)N(C)C1CCS(=O)(=O)C1 (centres undefined)	-100	i	-10	-0.64	-4
SMILES	INS promoter inh	Autophagy mod	WT yeast gro inh	Insulin prom up	L major viab
CCS(=O)(=O)N1CCN(c2ccc(C(=O)NC3C4CC5CC(C4)CC3C5)cc2[N+](=O)[O-])CC1 (centres undefined)	.	i	-4	-0.57	52*
COc1ccc(-n2c(-c3ccc(Br)cc3)c[n+]3c2CCc2ccccc2-3)cc1	25	i	35	-2	100*
CC1(C)C2CCC1(CS(=O)(=O)Nc1ccc(S(=O)(=O)NC3CCCCC3)cc1)C(=O)C2 (centres undefined)	.	i	16	-0.04	6
OCC1CCCN(c2ncnc3scc(-c4ccccc4)c23)C1 (centres undefined)	50	i	-13	0.44	-1
Cc1[nH][nH]c(=O)c1/C=N/N1CCOCC1	.	i	-12	-0.5	-4
NC(=O)c1ccccc1N/C=C/C(=O)c1ccccc1	21	i	22	0.92	-2
COCCCNC(=O)COc1ccc(Cl)c(C)c1	.	i	-24	1.4	-7
Oc1ccc(Br)cc1C=Nc1ccc2c3c(cccc13)CC2	-104	i	-1	0.16	71*
CCC(NC(=O)NCCCn1ccnc1)(C(F)(F)F)C(F)(F)F	4	i	-15	0.85	-5
Cc1cc(Nc2ccccc2)n(CCOC(=O)COc2ccccc2)n1	.	i	9	1.4	-1
C=CCn1c(COc2ccccc2)nnc1SCc1ccc(C#N)cc1	.	i	-18	-0.69	40
Cc1cc(=S)c2cccc(C)c2[nH]1	7	i	54	0.26	-3
CN1CCc2c(sc3nc(SCC(=O)N4CCOCC4)nc(N)c23)C1	6	+	3	0.62	5
Cc1nc(Cl)c(C(=O)NC(=O)NCc2ccccc2)c(C)c1Cl	-52	i	14	-0.45	-5
CN(C)CCCNC1=CC(=O)CC(c2ccccc2)C1 (centres undefined)	83*	i	-2	-0.4	18
CC1CC(C)CN(CCCNC(=O)c2csc3c2CCCC3)C1 (centres undefined)	-41	i	21	0	93*
OCCN(C=NC1=NN(c2cccc(C(F)(F)F)c2)CC1)CCO	3	i	-27	.	-4
COCCCNCCOCCSc1ccc(Cl)cc1	-41	i	-2	-0.45	98*
O=C(NCCc1csc(-c2ccc(C(F)(F)F)cc2)n1)c1cccs1	.	i	53	-0.27	10
O=C(CN(c1ccc(F)cc1)S(=O)(=O)c1ccc2c(c1)OCCO2)NCc1ccncc1	-14	i	-26	-0.13	92*
Cc1ccccc1NC(=O)CN1C(=S)NC(C)(C)CC1C (centres undefined)	31	i	17	0.12	53*
CC(C)c1ccc(CN2CCN(C(=O)CCl)CC2)cc1	.	i	4	-0.85	99*
C=CCN(C(=O)C1=NN(C2CCS(=O)(=O)C2)C(=O)CC1)c1nc(-c2ccc([N+](=O)[O-])cc2)cs1 (centres undefined)	.	+	5	-0.12	6
COC(=O)c1cc(=O)n(Cc2ccc(F)cc2)c(=NCc2ccc(F)cc2)s1	0	i	8	.	-2
COc1ccccc1N(C)S(=O)(=O)c1ccc(C(=O)OCC(=O)NCC(F)(F)F)cc1	7	i	-1	-1.2	-10
SMILES	INS promoter inh	Autophagy mod	WT yeast gro inh	Insulin prom up	L major viab
CC1(c2nnc(Cc3ccccc3)o2)CC(c2ccc([N+](=O)[O-])cc2)=NO1 (centres undefined)	.	.	.	-0.27	.
Cc1ccc(S(=O)(=O)/N=C2/NC(=O)/C(=C/c3cccnc3)S2)cc1	29	i	-5	-0.02	-13
O=C(Nc1ccc(Cl)cc1)Nc1cccnc1	67	i	-3	.	-1
Cc1cccn2c(=O)c3cc(C(=O)NC4CCCCC4)c(=N)n(CCN4CCOCC4)c3nc12	.	.	.	-0.22	.
CCOC(=O)N1CCN(c2ncnc3c2[nH]c2ccc(F)cc23)CC1	14	i	5	?	29
O=C(NC1CC1)C1=C[C@@H](C2CC2)C[C@@H](OCc2ccc(CO)cc2)O1	.	.	.	0.56	.
CN(Cc1ccccc1)C(=O)c1nc2ccccn2c1CNCCOc1cccnc1	.	i	-23	.	-4
